Rows were chosen to be rich in hits. Some 11% of all compounds tested hit in one or more screens of this group.
HCV inh: inhibitors of hepatitis C virus infection. Huh7.5.1 HCVcc-Cre infection, luciferase reporter, 44 h. Potency, µM (titrated, usually from 41.8 µM), inactives show at the highest dose activity change, negative = inhibition, usual class: inhibitors. 340,000 tested, 3.4% active. AID 651820
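Whole-lifecycle infectious HCVcc-Cre system; cells 1,000/well, compound then virus (~0.5 moi) added 4 h after plating, 44 h culture. Luciferase read 15 sec following 15 min substrate incubation, room temp.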
Pf growth 48h: inhibits P. falciparum growth in the first generation, 48 h; P. falciparum luciferase growth in erythrocytes, 48 h; 310,000 tested, 5.9% active; Potency, µM (highest dose often 28.7 µM), without a hit: at the top dose activity change, negative = inhibition, hits mostly inhibitors; AID 504832
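A one-generation exposure of luciferase-tagged malaria parasites in RPMI 1640/Albumax erythrocyte culture, 37 C and 5% CO2. Inhibition is inferred from decreased luminescence after adding detection reagent.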
Pf growth 96h: P. falciparum growth inhibition at 96 hour, primary screen for plastid delayed-death inhibitors. P. falciparum luciferase reporter growth, 96 h. Potency, µM (doses to about 28.7 µM), without a hit: at the highest dose activity change, negative = inhibition, usual class: inhibitors. 320,000 tested, 6.9% active
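96 h incubation, 37 C, 5% CO2, of luciferase-reporter P. falciparum-infected RBCs (2% hematocrit, 0.05% parasitemia final) with test compounds; endpoint luminescence.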
AMA1 RON2 block: inhibitors of Plasmodium falciparum AMA1-RON2 interaction. AlphaScreen AMA1-biotinylated RON2 peptide binding. Potency, µM (highest dose often 58.2 µM), for inactives: top-dose activity change, negative = inhibition, actives largely listed as inhibitors. 360,000 tested, 0.2% active. AID 720542;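 note: 0% = vehicle wells and -100% = peptide control; nearly all actives have a fitted effect of over 45% in size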
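AMA1 (3D7) with his tag at 25 nM final met compounds first, then biotinylated RON2 peptide at 25 nM; detection used donor plus acceptor beads, 10 µg/mL apiece, read by AlphaScreen after 30 min at room temperature.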
* hit, by the source's call; ? = inconclusive; / = no result given; [ ] = remark or other dose. Calls come from the whole dose curve; as a rule, active = well fitted curve in the direction sought with a large enough effect; inconclusive = small, poorly fitted or top-dose-only effect, or another doubt; inactive = no such curve, though single readings can be large; an effect the other way counts as inactive or inconclusive. Unless noted, % is set by controls: 0 for no effect and ±100 for the full control effect; potency is the fitted concentration of half-maximal effect.

SMILES	HCV inh	Pf growth 48h	Pf growth 96h	AMA1 RON2 block
O=C(c1cccs1)N1CCCN(c2ncnc3scc(-c4ccccc4)c23)CC1	?	5.9µM*	10µM*	-7%
Nc1ccc2c3c(cccc13)-c1ccccc1-2	?	/	/	24%
Cc1c(OCC(=O)NC2CC(C)(C)NC(C)(C)C2)ccc2c1oc(=O)c1ccccc12	2µM*	3.7µM*	3.3µM*	-8%
Cc1ccc(CNCCc2ccccc2F)cc1	0%	10%	58%	-4%[11.6 µM]
CCOC(=O)N1CCc2c(sc3c2c(=O)n(Cc2ccccc2)c(=O)n3Cc2ccccc2F)C1	7%[8.37 µM]	2.6µM*	?	-14%
CCC1=[N+](CC(=O)c2ccc(C)cc2)CCn2c(C)ccc21	?	3.3µM*	?	-16%
CC(Sc1ccccc1F)C(=O)Nc1ccc2c(c1)OCCO2 (stereo unspecified)	2%	/	/	0%
Cc1ccccc1Cn1c2ccccc2c2cnn(CC(=O)N3CCN(c4ccccc4)CC3)c(=O)c21	-1%	/	?	-22%
CC(C)CNC(=O)C1(C)CCCN1C(=O)c1cccnc1Oc1ccccc1 (stereo unspecified)	/	/	/	7%
CCOc1ccccc1C(=O)Nc1nnc(COC)s1	7.1µM*	13%	-22%	0%
CCCCn1c(=O)[nH]c(=O)c2c1nc(CN1C(=O)c3ccccc3S1(=O)=O)n2CCC	-8%	?	?	-6%
Clc1ccccc1-c1nn2c(-c3ccccn3)nnc2s1	-18%	8.3µM*	-16%	-1%
CC(=O)N1CCN(c2cc3c(cc2F)c(=O)c(C(=O)O)cn3C2CC2)CC1	15%	?	-89%[5.75 µM]	7%
COc1cccc(CC(=O)N2CCCC(CO)(Cc3ccc(F)cc3F)C2)c1 (stereo unspecified)	5%	-9%	8.3µM*	-3%
Cc1cnc(C(=O)N(c2ccc(N3CCOCC3)cc2)C2C(=O)Nc3ccccc3N=C2c2ccc(F)cc2)cn1 (stereo unspecified)	/	/	/	63%
O=C(Nc1ccccn1)c1ccc(Cl)s1	4%	112%	-29%	-3%
CCCc1c2ccccc2nc2ccccc12	-28%	-28%	-54%	0%
Cc1cccc(NC(=O)c2cnc3scc(C)n3c2=O)c1	6%	89%	128%	6%
CCOC(=O)c1c(-c2ccc(F)cc2)csc1NC(=O)CCN1CCOCC1	5%	?	?	5%
COC(=O)c1ccc(NC(=O)Cn2nnc3ccccc32)cc1	1%	96%	5.2µM*	0%
O=Cc1cc(Br)c(OC(=O)N2CCOCC2)c(Br)c1	1%	10%	-10%	-4%
CCOC(=O)c1c(C)[nH]c(C(=O)OCc2c(C)noc2C)c1C	11µM*	?	?	3%
O=c1[nH][nH]c2c(N=Cc3ccccc3O)ccc(F)c12	2%	?	-19%	11µM*
Cc1ccc(C(=O)Nc2c(C)n(C)n(-c3ccccc3)c2=O)cc1	11%	17%	-11%	-7%
Cc1c([N+](=O)[O-])cc(C(=O)Nc2ccc(Cc3ccncc3)cc2)cc1[N+](=O)[O-]	?	13µM*	-4%	-11%
SMILES	HCV inh	Pf growth 48h	Pf growth 96h	AMA1 RON2 block
O=C(O)c1ccc(CNC(=O)C2CCN(S(=O)(=O)c3cccs3)CC2)cc1	/	/	/	12%
CCC(C)c1ccc(NC(=S)NC2CCN(Cc3ccccc3)CC2)cc1 (stereo unspecified)	10µM*	?	?	-21%
CSc1ccc(CNC2CN3CCC2CC3)cc1 (stereo unspecified)	-15%	3%	1.7µM*	-3%
COc1ccc(OCC(=O)N(Cc2ccc(C)o2)C2CCS(=O)(=O)C2)cc1 (stereo unspecified)	23%	20%	21%	1%
N/C(=N\OS(=O)(=O)c1ccccc1)c1ccncc1	-4%	?	8.3µM*	0%
COc1ccc2cc3cc(C(=O)NCCN4CCc5ccccc5C4)sc3nc2c1	11%	?	2.6µM*	0%
O=C(C1CC(=O)N(c2ccc(F)cc2)C1)N1CCC(c2nc3ccccc3[nH]2)CC1 (stereo unspecified)	8%	?	8.3µM*	-7%
CCOc1c(C(=O)CC)cc2c(C)cc(=O)oc2c1C	?	12µM*	?	-9%
CC(=O)N(c1ccccc1)C1CC(C)N(C(=O)c2ccccc2)c2ccccc21 (stereo unspecified)	-29%	0%	17%	6%

Bioassay records: PubChem, National Center for Advancing Translational Sciences (NCATS)
